Laboratory results taken from ChEMBL document CHEMBL1961873, “Compounds: GSK PKIS; Assays: Nanosyn kinase panel” (2012).

What was measured:
[1] = biological target: Glycogen synthase kinase-3 beta (Homo sapiens) (UniProt P49841); conditions: at 1 µM;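 note: reported values are mean percent inhibition of GSK3B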
[2] = biological target: Homeodomain-interacting protein kinase 1 (Homo sapiens) (UniProt Q86Z02); conditions: at 0.1 µM
[3] = biological target: Homeodomain-interacting protein kinase 1 (Homo sapiens) (UniProt Q86Z02); conditions: at 1 µM
[4] = biological target: T1, Homeodomain-interacting protein kinase 4 (Homo sapiens) (UniProt Q8NE63); conditions: at 0.1 µM
T1 sequence (whole entry): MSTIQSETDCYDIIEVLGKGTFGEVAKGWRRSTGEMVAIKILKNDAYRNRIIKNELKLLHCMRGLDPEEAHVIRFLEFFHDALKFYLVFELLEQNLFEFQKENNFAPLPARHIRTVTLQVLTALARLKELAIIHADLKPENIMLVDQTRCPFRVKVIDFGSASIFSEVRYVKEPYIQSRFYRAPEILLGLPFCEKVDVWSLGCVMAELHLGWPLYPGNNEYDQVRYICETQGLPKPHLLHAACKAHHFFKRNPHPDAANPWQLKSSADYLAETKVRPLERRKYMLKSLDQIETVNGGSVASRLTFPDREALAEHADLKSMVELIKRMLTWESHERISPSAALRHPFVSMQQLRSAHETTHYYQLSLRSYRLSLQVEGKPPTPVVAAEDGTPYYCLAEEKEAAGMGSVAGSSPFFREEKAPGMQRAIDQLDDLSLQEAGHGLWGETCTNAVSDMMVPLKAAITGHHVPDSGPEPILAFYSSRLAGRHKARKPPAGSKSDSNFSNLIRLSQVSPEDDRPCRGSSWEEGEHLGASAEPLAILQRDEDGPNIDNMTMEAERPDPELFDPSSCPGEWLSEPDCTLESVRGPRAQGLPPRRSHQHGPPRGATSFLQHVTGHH

[5] = biological target: T1, Homeodomain-interacting protein kinase 4 (Homo sapiens); conditions: at 1 µM
[6] = biological target: Mitogen-activated protein kinase 9 (Homo sapiens) (UniProt P45984); conditions: at 0.1 µM
[7] = biological target: Mitogen-activated protein kinase 9 (Homo sapiens) (UniProt P45984); conditions: at 1 µM
[8] = biological target: Mitogen-activated protein kinase 1 (Homo sapiens) (UniProt P28482); conditions: at 0.1 µM
[9] = biological target: Mitogen-activated protein kinase 1 (Homo sapiens) (UniProt P28482); conditions: at 1 µM
[10] = biological target: Mitogen-activated protein kinase 3 (Homo sapiens) (UniProt P27361); conditions: at 0.1 µM;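 note: each value is a mean inhibition figure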
Chain of Mitogen-activated protein kinase 3 (Homo sapiens) (P27361 whole entry): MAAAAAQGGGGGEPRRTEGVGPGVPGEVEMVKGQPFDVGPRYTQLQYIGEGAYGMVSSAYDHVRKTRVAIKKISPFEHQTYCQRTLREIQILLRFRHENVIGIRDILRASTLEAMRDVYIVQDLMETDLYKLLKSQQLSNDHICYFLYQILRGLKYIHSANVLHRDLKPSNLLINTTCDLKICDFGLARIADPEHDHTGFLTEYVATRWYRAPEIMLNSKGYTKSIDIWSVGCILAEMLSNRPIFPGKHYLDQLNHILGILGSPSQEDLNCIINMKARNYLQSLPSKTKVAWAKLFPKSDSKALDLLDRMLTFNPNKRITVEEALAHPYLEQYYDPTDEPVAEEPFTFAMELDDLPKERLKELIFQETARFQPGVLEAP

Chain of Mitogen-activated protein kinase 1 (Homo sapiens) (P28482 whole entry): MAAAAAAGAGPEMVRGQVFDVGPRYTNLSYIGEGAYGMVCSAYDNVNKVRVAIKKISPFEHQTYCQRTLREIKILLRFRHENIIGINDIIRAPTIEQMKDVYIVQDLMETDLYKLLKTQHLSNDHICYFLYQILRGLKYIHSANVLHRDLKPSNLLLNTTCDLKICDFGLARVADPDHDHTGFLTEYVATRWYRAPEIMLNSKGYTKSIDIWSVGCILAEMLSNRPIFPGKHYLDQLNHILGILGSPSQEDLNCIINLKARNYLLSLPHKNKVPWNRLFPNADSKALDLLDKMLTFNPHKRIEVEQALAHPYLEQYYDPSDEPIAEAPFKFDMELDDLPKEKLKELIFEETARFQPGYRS
Chain of Glycogen synthase kinase-3 beta (Homo sapiens) (P49841 whole entry, looked up): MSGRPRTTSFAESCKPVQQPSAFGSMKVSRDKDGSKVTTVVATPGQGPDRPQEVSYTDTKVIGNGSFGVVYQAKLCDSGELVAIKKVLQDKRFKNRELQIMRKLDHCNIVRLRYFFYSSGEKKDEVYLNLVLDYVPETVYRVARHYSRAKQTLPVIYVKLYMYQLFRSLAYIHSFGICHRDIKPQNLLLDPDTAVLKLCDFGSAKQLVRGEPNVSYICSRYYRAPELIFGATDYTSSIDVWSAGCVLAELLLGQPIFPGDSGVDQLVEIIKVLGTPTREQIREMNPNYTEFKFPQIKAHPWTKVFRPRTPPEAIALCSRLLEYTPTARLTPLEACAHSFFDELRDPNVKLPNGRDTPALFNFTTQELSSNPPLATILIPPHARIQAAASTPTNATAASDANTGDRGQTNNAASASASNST
Chain of Homeodomain-interacting protein kinase 1 (Homo sapiens) (Q86Z02 whole entry, looked up): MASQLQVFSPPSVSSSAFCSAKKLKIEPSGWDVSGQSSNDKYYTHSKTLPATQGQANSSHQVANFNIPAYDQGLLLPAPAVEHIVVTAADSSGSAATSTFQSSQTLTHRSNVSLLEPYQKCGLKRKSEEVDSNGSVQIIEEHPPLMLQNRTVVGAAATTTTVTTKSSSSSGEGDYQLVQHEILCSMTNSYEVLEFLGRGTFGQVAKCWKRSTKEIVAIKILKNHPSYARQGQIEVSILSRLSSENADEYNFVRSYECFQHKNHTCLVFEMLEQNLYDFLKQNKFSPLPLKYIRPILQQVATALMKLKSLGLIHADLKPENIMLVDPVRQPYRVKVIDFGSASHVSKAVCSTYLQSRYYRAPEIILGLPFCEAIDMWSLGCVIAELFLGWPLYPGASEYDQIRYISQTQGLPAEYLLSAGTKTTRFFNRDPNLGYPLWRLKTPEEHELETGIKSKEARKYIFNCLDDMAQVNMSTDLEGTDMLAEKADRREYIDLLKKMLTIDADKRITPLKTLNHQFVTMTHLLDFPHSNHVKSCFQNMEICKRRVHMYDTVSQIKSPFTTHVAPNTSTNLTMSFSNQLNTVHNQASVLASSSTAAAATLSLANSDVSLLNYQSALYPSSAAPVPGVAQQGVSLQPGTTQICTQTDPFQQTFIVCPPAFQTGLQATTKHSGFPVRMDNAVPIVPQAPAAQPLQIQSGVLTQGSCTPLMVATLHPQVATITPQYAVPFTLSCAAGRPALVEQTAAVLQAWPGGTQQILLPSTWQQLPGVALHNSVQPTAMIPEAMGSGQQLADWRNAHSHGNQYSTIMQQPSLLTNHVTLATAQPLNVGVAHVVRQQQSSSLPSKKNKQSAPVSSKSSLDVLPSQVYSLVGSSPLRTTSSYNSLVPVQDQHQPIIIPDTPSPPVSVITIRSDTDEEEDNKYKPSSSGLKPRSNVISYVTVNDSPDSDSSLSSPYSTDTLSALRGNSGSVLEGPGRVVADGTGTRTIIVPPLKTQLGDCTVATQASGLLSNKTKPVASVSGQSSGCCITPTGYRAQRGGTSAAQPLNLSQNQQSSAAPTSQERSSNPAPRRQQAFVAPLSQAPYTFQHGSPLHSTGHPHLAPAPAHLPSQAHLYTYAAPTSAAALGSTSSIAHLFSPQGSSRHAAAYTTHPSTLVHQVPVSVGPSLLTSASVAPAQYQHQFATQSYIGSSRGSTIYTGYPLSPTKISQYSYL
Chain of Mitogen-activated protein kinase 9 (Homo sapiens) (P45984 whole entry, looked up): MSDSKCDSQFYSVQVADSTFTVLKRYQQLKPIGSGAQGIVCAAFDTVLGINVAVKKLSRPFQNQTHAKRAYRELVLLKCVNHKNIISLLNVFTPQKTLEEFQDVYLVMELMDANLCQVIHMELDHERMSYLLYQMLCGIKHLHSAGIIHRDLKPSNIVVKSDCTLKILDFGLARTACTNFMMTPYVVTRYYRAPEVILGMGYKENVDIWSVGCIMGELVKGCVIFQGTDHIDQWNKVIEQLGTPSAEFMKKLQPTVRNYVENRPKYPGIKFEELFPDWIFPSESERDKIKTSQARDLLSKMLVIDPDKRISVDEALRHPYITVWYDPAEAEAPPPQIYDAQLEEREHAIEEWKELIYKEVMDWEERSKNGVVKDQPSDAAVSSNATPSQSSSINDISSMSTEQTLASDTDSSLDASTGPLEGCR

SMILES | inhibition [1] [%] | inhibition [2] [%] | inhibition [3] [%] | inhibition [4] [%] | inhibition [5] [%] | inhibition [6] [%] | inhibition [7] [%] | inhibition [8] [%] | inhibition [9] [%] | inhibition [10] [%]
COc1cccc(-n2ncc3c(N/N=C/c4ccncc4)ncnc32)c1 | 89.2 | 26.6 | 69.8 | 19.6 | 61.3 | 0.79 | 11.2 | 5.32 | 7.16 | 4.96
NC(=O)c1sc(-n2cnc3cc(C(F)(F)F)ccc32)cc1OCc1ccccc1Br | 2.38 | -3.51 | 0.77 | -0.26 | 2.95 | 0.9 | 1.72 | 0.51 | 2.13 | 3.5
CCn1c(-c2nonc2N)nc2c(C#CC(C)(C)O)ncc(OC[C@@H]3CCCN3)c21 | 46.9 | -6.24 | 6.03 | 0.03 | 0.31 | -0.05 | 0.92 | 1.59 | 1.3 | 1.69
CCn1c(-c2nonc2N)nc2c(C#CCN)ncc(OCCCN)c21 | 14.4 | 3.64 | 2.54 | 1.45 | 2.86 | -2.82 | -3.07 | -2.43 | -4.85 | -3.01
CCn1c(-c2nonc2N)nc2c(C#CC(C)(C)O)ncc(OCC3CCNCC3)c21 | 55.4 | 0.15 | 19.7 | 1.95 | 11.1 | 2.04 | 2.67 | 5.25 | 4.1 | 5.07
COc1cc(C=NNc2ncnc3c2cnn3Cc2ccccc2)ccc1O | 17.7 | -2.83 | 1.68 | -0.49 | 2.59 | -0.98 | -0.48 | 2.37 | -6.99 | -2.79
Fc1ccc(-c2ncn(C3CCNCC3)c2-c2ccnc(Oc3ccccc3)n2)cc1 | -1.88 | -7.18 | -6.2 | 0.38 | 2.3 |  |  | 2.78 | 6.09 | 2.44
Cc1cc(-c2ccco2)cc(C)c1/C=C/c1cncc(-c2nn[nH]n2)c1 | 0.28 | -3.37 | -0.75 | -0.32 | -0.04 | 1.02 | 0.6 | 1.32 | 2.18 | 3.63
CCn1c(-c2nonc2N)nc2c(C#CC(C)(C)O)nc(O[C@@H](CN)c3ccccc3)cc21 | 84.6 | 10.4 | 55.3 | 3.23 | 36.3 | 2.01 | 1.01 | -1.73 | 5.15 | 0.9
NS(=O)(=O)c1ccc(N/C=C2\C(=O)Nc3ccc4ncsc4c32)cc1 | 65.1 | 3.83 | 34.7 | 1.88 | 11.8 | 5.59 | 20.2 | 8.37 | 31.1 | 5.66
COc1cccc(COc2cc(-n3cnc4ccccc43)sc2C(N)=O)c1 | 2.12 | -6.56 | 1.66 | -0.59 | 2.84 | 2.36 | -2.62 | 1.13 | 1.97 | 2.69
NS(=O)(=O)c1ccc(-c2ccc3c(NC(=O)C4CC4)n[nH]c3c2)cc1 | 7.66 | 2.52 | 7.94 | 3.34 | 4.2 | 3.73 | 4.23 | 2.15 | 3 | 1.44
COc1cc2c(cc1Nc1nc(Nc3ccsc3C(N)=O)c3cc[nH]c3n1)N(C(=O)CN(C)C)CCC2 | 2.63 | -2.33 | 5.85 | 2.25 | 5.44 | 3.02 | 8.04 |  |  | 2.93
Nc1nonc1-c1nc2cnccc2n1C1CCCCC1 | 90 | -0.6 | 16.1 | 0.63 | 10.3 | -0.52 | -0.67 | -1.37 | 1.38 | -0.87
